In PubChem BioAssay AID1159580 (chemical genetic matrix, 2015):
Hit rate of the full screen: of about 5,500 compounds, about 2,000 (36%) were called active. Not shown: some 18% with an inconclusive outcome. No stated cut-off is given here; in the data, active means normalized growth mostly below about 0.91 (no sharp cut-off); inconclusive means no clear call, values can overlap the other calls; inactive means mostly above about 0.92. Some of the results follow.

Assay: chemical genetic growth profiling, strain panel (AID 1159580);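 further: tested at 20 µM; growth read once vehicle control cultures reached saturation at 30 °C; 1 = growth at the plate median or of vehicle wells; lower values mean less growth of the strain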
Conditions: growth OD
[1] = S. cerevisiae deletion strains, locus YAL013W, strain DEP1, hits give low values
[2] = S. cerevisiae deletion strains, locus YGR078C, strain PAC10, hits give low values
[3] = S. cerevisiae deletion strains, locus YJR075W, strain HOC1, hits give low values
[4] = S. cerevisiae deletion strains, locus YMR307W, strain GAS1, hits give low values
[5] = S. cerevisiae deletion strains, locus YNL153C, strain GIM3, hits give low values

Measured: normalized growth

Cc1oc(-c2ccccc2)cc1C(=O)N1CCN(c2ccc(C(F)(F)F)cn2)CC1
inactive: S. cerevisiae deletion strains, locus YBR229C, strain ROT2, hits give low values 0.961 | S. cerevisiae deletion strains, locus YCL061C, strain MRC1, hits give low values 0.984 | S. cerevisiae deletion strains, locus YDL101C, strain DUN1, hits give low values 1 | S. cerevisiae deletion strains, locus YDR150W, strain NUM1, hits give low values 0.858 | S. cerevisiae deletion strains, locus YEL061C, strain CIN8, hits give low values 0.947 | [2] 0.963 | S. cerevisiae deletion strains, locus YHR087W, strain rtc3, hits give low values 0.935 | S. cerevisiae deletion strains, locus YJL187C, strain SWE1, hits give low values 0.988 | S. cerevisiae deletion strains, locus YJR043C, strain POL32, hits give low values 0.98 | [3] 0.964 | S. cerevisiae deletion strains, locus YLR039C, strain RIC1, hits give low values 0.876 | S. cerevisiae deletion strains, locus YLR058C, strain SHM2 (second series), hits give low values 0.977 | S. cerevisiae deletion strains, locus YLR262C, strain YPT6, hits give low values 0.941 | S. cerevisiae deletion strains, locus YML094W, strain GIM5, hits give low values 0.875 | S. cerevisiae deletion strains, locus YMR219W, strain ESC1, hits give low values 0.975 | S. cerevisiae deletion strains, locus YMR263W, strain SAP30, hits give low values 0.919 | [4] 0.762 | [5] 0.978 | S. cerevisiae deletion strains, locus YNL322C, strain KRE1, hits give low values 0.984 | S. cerevisiae deletion strains, locus YOL006C, strain TOP1, hits give low values 0.795 | S. cerevisiae strains, strain wild type, hits give low values 0.957
active: [1] 0.86 | S. cerevisiae deletion strains, locus YHR030C, strain SLT2, hits give low values 0.433 | S. cerevisiae deletion strains, locus YLR085C, strain ARP6, hits give low values 0.663 | S. cerevisiae deletion strains, locus YNL298W, strain CLA4 (second series), hits give low values 0.826 | S. cerevisiae deletion strains, locus YNR030W, strain Alg12, hits give low values 0.823 | S. cerevisiae deletion strains, locus YPL055C, strain LGE1, hits give low values 0.709 | S. cerevisiae deletion strains, locus YPR135W, strain CTF4, hits give low values 0.497

NCCNC(=O)c1ncsc1-c1cccc(F)c1
inactive: [1] 1.02 | S. cerevisiae deletion strains, locus YAL040C, strain CLN3, hits give low values 0.986 | S. cerevisiae deletion strains, locus YCL061C, strain MRC1 (second series), hits give low values 0.991 | S. cerevisiae deletion strains, locus YDR363W, strain ESC2, hits give low values 1.02 | S. cerevisiae deletion strains, locus YER002W, strain NOP16, hits give low values 1 | [2] 0.989 | [3] 1.01 | [4] 1 | S. cerevisiae deletion strains, locus YNL128W, strain TEP1, hits give low values 0.99 | [5] 0.983 | S. cerevisiae deletion strains, locus YNL175C, strain NOP13, hits give low values 0.984 | S. cerevisiae deletion strains, locus YNL197C, strain WHI3, hits give low values 0.989 | S. cerevisiae deletion strains, locus YNL224C, strain SQS1, hits give low values 0.996 | S. cerevisiae deletion strains, locus YOR083W, strain WHI5 (second series), hits give low values 0.974
